Results: PubChem BioAssay
A number with no mark means an inactive call. The source made the active and inactive calls.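 How the source made its calls: active means z-score of at least 1.8 in each of two replicates, scored against plate mean and spread of sample wells; inactive means the rest.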

Test: viability rescue of complex I mutant cybrids, primary screen, cell-based, galactose medium, ATP luminescence (AID 1645843);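 further: positive z means more ATP and so rescue of galactose-driven cybrid death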
Settings: complex I mutant cybrid cells, 72 h, hits give high values

Question: Which z-score does the source give for `CCOC(=O)c1c(C)nn(-c2ccc(OC)cc2)c1C` here?
Answer: 0.595

Question: With `O=c1c(-c2ccc(O)cc2)coc2cc(OC3OC(CO)C(O)C(O)C3O)ccc12` (centres undefined) as the molecule, how does the z-score read?
Answer: 0.515

Question: Which z-score does the source give for `O=C(O)Cc1c[nH]c2ccccc12` here?
Answer: 0.49

Question: Which z-score does the source give for `O=C(O)c1cnc(-c2ccccc2)[nH]1` here?
Answer: 0.375

Question: Which z-score does the source give for `O=C(Nc1c[nH]c2ccccc12)c1cc(-c2ccc(F)cc2)n[nH]1` here?
Answer: -0.56

Question: For `Cc1ccc2c(C(=O)N(C)C(C)C)cc(-c3cnc(C(C)C)nc3)nc2c1`, which z-score is on record?
Answer: -0.485

Question: With `COc1cc(F)c(-c2nc3c(cnn3Cc3cccs3)[nH]2)c(F)c1` as the molecule, how does the z-score read?
Answer: 2.49 (active)

Question: Which z-score does the source give for `Cc1ccc(Sc2cccc3nc(N)nc(N)c23)cc1` here?
Answer: -2.52

Question: Which z-score does the source give for `CCn1c2ccccc2c2cc(CNC)ccc21` here?
Answer: -0.915

Question: For `CN(C)C(=O)CN(C)C(=O)c1cccc(Nc2ncnc3c2cnn3C)c1`, which z-score is on record?
Answer: -0.525

Question: With `Cn1c(=O)c2c(nc(N3CCNCC3)n2Cc2ccccc2)n(C)c1=O` as the molecule, how does the z-score read?
Answer: 0.525

Question: Which z-score does the source give for `O=c1cc(-c2ccccc2)oc2ccccc12` here?
Answer: 1.36

Question: For `O=c1[nH]c(=O)c2[nH]cnc2[nH]1`, which z-score is on record?
Answer: -0.02

Question: Which z-score does the source give for `Cc1ccc(-n2cc(-c3nc4c(cnn4Cc4cccnc4)[nH]3)cn2)cc1` here?
Answer: -0.445

Question: For `CN(C)c1ccc(N=Nc2ccccc2C(=O)O)cc1`, which z-score is on record?
Answer: -0.36

Question: For `CCCn1ncc(-c2ccnc(NCc3cc(CC)no3)n2)c1C`, which z-score is on record?
Answer: -0.59

Question: Which z-score does the source give for `CCc1nc(NC(=O)NC(c2ccccc2)c2ccccc2)nn1C` here?
Answer: 1.48

Question: With `NS(=O)(=O)c1ccc(CCC(=O)O)cc1` as the molecule, how does the z-score read?
Answer: 0.14

Question: Which z-score does the source give for `O=C(O)CCCCc1ccccc1` here?
Answer: 0.82

Question: For `O=c1[nH]cnc2c1ncn2C1CCC(CO)O1` (centres undefined), which z-score is on record?
Answer: 0.465

Question: For `Cc1cc(-c2cnn(C)c2)nc(N)n1`, which z-score is on record?
Answer: -0.56

Question: For `O=C(O)c1ccccc1C(=O)O`, which z-score is on record?
Answer: 0.455

Question: With `O=C(O)c1cnn(-c2ccccc2)c1` as the molecule, how does the z-score read?
Answer: 1.16

Question: Which z-score does the source give for `CC1OC(OCC2OC(Oc3c(-c4ccc(O)c(O)c4)oc4cc(O)cc(O)c4c3=O)C(O)C(O)C2O)C(O)C(O)C1O` (centres undefined) here?
Answer: 0.225

Question: Which z-score does the source give for `O=C1CCCc2occ(C(=O)N3CCc4[nH]nc(Cc5ccccc5)c4C3)c21` here?
Answer: -0.515

Question: For `CC(=O)NCC1CN(c2ccc(N3CCOCC3)c(F)c2)C(=O)O1` (centres undefined), which z-score is on record?
Answer: 0.65

Question: With `Cc1cc2nc3[nH]c(=O)[nH]c(=O)c3nc2cc1C` as the molecule, how does the z-score read?
Answer: 0.825

Question: For `Cc1nn(C)cc1-c1ccnc(NCc2nc(-c3ccccc3)no2)n1`, which z-score is on record?
Answer: 0.09

Question: For `CCCc1cn(CC2CCCN(C(=O)c3nc4ncccn4n3)C2)nn1` (centres undefined), which z-score is on record?
Answer: -0.51

Question: With `Cc1cn(C2C=CC(CO)O2)c(=O)[nH]c1=O` (centres undefined) as the molecule, how does the z-score read?
Answer: 0.42

Question: For `c1ccc2c(CCc3ccncc3)c[nH]c2c1`, which z-score is on record?
Answer: -0.71

Question: For `CN1CCN(Cc2ccc(-c3nc(-c4cccnc4)cc(=O)[nH]3)cc2)CC1`, which z-score is on record?
Answer: -0.55

Question: Which z-score does the source give for `COc1ncccc1C(=O)N1CCOc2ccccc21` here?
Answer: -0.395

Question: With `COc1ccc(F)c(-c2cccc(N)n2)c1` as the molecule, how does the z-score read?
Answer: -0.555

Question: Which z-score does the source give for `O=C1CN(C(=O)c2ccncc2)CCN1Cc1ccc2c(c1)OCO2` here?
Answer: -0.52

Question: For `Cc1nc(NC(=O)NCc2cccc(Cl)c2)nn1C`, which z-score is on record?
Answer: -0.605

Question: With `NC(=O)Cc1c[nH]c2ccccc12` as the molecule, how does the z-score read?
Answer: 0.1

Question: For `Cc1ncsc1-c1ccn(CC(=O)Nc2ccnn2Cc2cccs2)n1`, which z-score is on record?
Answer: -0.525

Question: Which z-score does the source give for `Nc1ccn(C2CCC(CO)O2)c(=O)n1` (centres undefined) here?
Answer: 0.445
